# Data from PubChem BioAssay (NCI).
# This is part of a sample that, as a whole, favours compounds with a hit. Of some 83,000 tested, about 20% had one in any assay.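 Growth was measured after 48 h exposure to one concentration of compound in 96-well plates. Values under 10 count as active.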 A number with no mark means an inactive call. The source made the active and inactive calls.
# What was measured:
# Assay in all cases: NCI-60 one-dose screen, 48 h (100 = growth as untreated, 0 = no growth, -100 = all killed)
# SK-MEL-2 melanoma = conditions: 10 µM unless noted
# EKVX NSCLC = conditions: 10 µM unless noted
# SN12C renal = conditions: 10 µM unless noted
# UO-31 renal = conditions: 10 µM unless noted
# TK-10 renal = conditions: 10 µM unless noted
# ACHN renal = conditions: 10 µM unless noted
# CAKI-1 renal = conditions: 10 µM unless noted
# A498 renal = conditions: 10 µM unless noted
# CCRF-CEM leukemia = conditions: 10 µM unless noted
# MOLT-4 leukemia = conditions: 10 µM unless noted
# SR leukemia = conditions: 10 µM unless noted
# RPMI-8226 leukemia = conditions: 10 µM unless noted
# OVCAR-8 ovarian = conditions: 10 µM unless noted
# OVCAR-5 ovarian = conditions: 10 µM unless noted
# OVCAR-4 ovarian = conditions: 10 µM
# IGROV1 ovarian = conditions: 10 µM unless noted
# OVCAR-3 ovarian = conditions: 10 µM unless noted
# HS 578T breast = conditions: 10 µM unless noted
# NCI/ADR-RES ovarian = conditions: 10 µM unless noted
# SK-OV-3 ovarian = conditions: 10 µM unless noted
SMILES,growth (SK-MEL-2 melanoma),growth (EKVX NSCLC),growth (SN12C renal),growth (UO-31 renal),growth (TK-10 renal),growth (ACHN renal),growth (CAKI-1 renal),growth (A498 renal),growth (CCRF-CEM leukemia),growth (MOLT-4 leukemia),growth (SR leukemia),growth (RPMI-8226 leukemia),growth (OVCAR-8 ovarian),growth (OVCAR-5 ovarian),growth (OVCAR-4 ovarian),growth (IGROV1 ovarian),growth (OVCAR-3 ovarian),growth (HS 578T breast),growth (NCI/ADR-RES ovarian),growth (SK-OV-3 ovarian)
Cn1cc(-c2nnc(-c3cn(C)c4ncccc34)s2)c2ccccc21,79.8%,70.7%,50.3%,39%,79.9%,86.6%,47%,31%,38.3%,47.9%,26.5%,43.9%,90.9%,90%,81%,70.2%,40.1%,83.7%,48%,–
NC(=O)CC1C=CCC1 (stereo not given),105%,105%,99.4%,91.5%,89.2%,100%,99.2%,97.1%,82.4%,95.6%,106%,96.5%,84.7%,96.7%,–,107%,111%,110%,109%,105%
CSc1nc2c(c(=O)n1C)C1(C(=O)N(Cc3ccccc3)c3ccccc31)c1c(nc(SC)n(C)c1=O)N2,80.8%,100%,95.1%,73.9%,113%,77.5%,103%,72.6%,98.8%,99.9%,104%,59.2%,85.5%,102%,99.5%,98%,75.2%,97.9%,95.2%,–
CC(C)=CC/C=C(/C)[C@H]1CC[C@]2(C)[C@@H]1CC[C@@H]1[C@@]3(C)CCC(=O)NC(C)(C)[C@@H]3CC[C@]12C,3.93% [100 µM] (active),29.7% [100 µM],-81.2% [100 µM] (active),-98.7% [100 µM] (active),3.59% [100 µM] (active),-63.5% [100 µM] (active),6.46% [100 µM] (active),-16.4% [100 µM] (active),-9.45% [100 µM] (active),-14.3% [100 µM] (active),12.3% [100 µM],-31.4% [100 µM] (active),0.344% [100 µM] (active),9.08% [100 µM] (active),–,-67.6% [100 µM] (active),-63.9% [100 µM] (active),-17.7% [100 µM] (active),13% [100 µM],38.6% [100 µM]
O=C1Nc2ccccc2/C1=C/C(=O)c1ccc(N2CCCCC2)cc1,113%,106%,73.5%,47.4%,85.8%,27.6%,63.8%,95.8%,5.19% (active),-6.75% (active),16.9%,26.9%,54.9%,104%,–,50%,10.4%,93.4%,90.3%,100%
CCN(CCNc1ccc(C)c2sc3cc(Cl)ccc3c(=O)c12)CC(C)O (stereo not given),40.7%,88.9%,48.7%,-61.8% (active),76.7%,44.7%,43.7%,51.4%,36.8%,34.5%,12.3%,-23.2% (active),58.3%,79.9%,77%,–,60.6%,63.2%,74.8%,–
C=C(C)[C@@H]1CC[C@]2(C(=O)NCCNCCNCCN)CC[C@]3(C)[C@H](CC[C@@H]4[C@@]5(C)CC[C@H](O)C(C)(C)[C@@H]5CC[C@]43C)[C@@H]12,-65.4% [100 µM] (active),-11.4% [100 µM] (active),-53.7% [100 µM] (active),-100% [100 µM] (active),-67.3% [100 µM] (active),-100% [100 µM] (active),-93.6% [100 µM] (active),-32.6% [100 µM] (active),5.18% [100 µM] (active),1.18% [100 µM] (active),-4.72% [100 µM] (active),-8.15% [100 µM] (active),-12.9% [100 µM] (active),-83.4% [100 µM] (active),–,-81.4% [100 µM] (active),-66% [100 µM] (active),-23.3% [100 µM] (active),-13.1% [100 µM] (active),-14.2% [100 µM] (active)
Cc1cccc(/C=C2\N=C(c3ccccc3)N(c3ccc(S(N)(=O)=O)cc3)C2=O)c1,102%,92.1%,91.8%,99.9%,98.5%,86.5%,86.2%,101%,99.9%,90.3%,69.6%,99.3%,73%,99.1%,–,96.2%,102%,76.1%,88.7%,98.8%
Fc1cc2[nH]ncc2c2c3c(c(-c4cn[nH]c4)nc12)CCCC3,-30.7% (active),13.1%,7.63% (active),-13.7% (active),20%,1.61% (active),2.83% (active),-56.5% (active),7.75% (active),2.1% (active),13.8%,1.77% (active),4.78% (active),4.24% (active),16.1%,1.4% (active),7.22% (active),-3.3% (active),34.7%,–
COc1ccc(NCc2cn(-c3ccc(C(=O)O)cc3)nc2-c2ccc(C(=O)O)cc2)cc1C(F)(F)F,106%,84.2%,95.3%,88.1%,83%,98.1%,86.3%,81.2%,-50.4% (active),123%,131%,88.4%,103%,93.3%,93.3%,99.7%,105%,83.2%,105%,–
C[C@]12CCc3c(ccc4cc(O)ccc34)[C@@H]1CC[C@H]2O,101%,56.9%,87.6%,87.2%,102%,103%,87.8%,85%,90.4%,95.1%,74.3%,94.6%,103%,107%,–,110%,94.9%,29.8%,101%,121%
COc1ccc(C2=C(c3cn(C)c4ccccc34)C(=O)OC2)cc1OC,33.6%,53%,36.9%,25%,61.4%,34%,25.6%,-10.9% (active),31.2%,32.4%,29.1%,40%,47.8%,64.9%,39.8%,43.4%,-8.6% (active),22.5%,22.7%,–
CN(C)c1ccc(-c2ccc(-c3ccc(C(=N)N)cc3)s2)cc1,107%,85.9%,-50.1% (active),80.8%,-87.9% (active),-38.8% (active),96.6%,0.528% (active),-22.5% (active),2.73% (active),5.33% (active),-40% (active),57.6%,-55.2% (active),8.97% (active),-63.5% (active),-85.3% (active),104%,46.3%,–
Brc1ccc2c(c1)CN(C1CCCCC1)CO2,107%,101%,113%,78.9%,111%,98.9%,102%,100%,107%,99.7%,96.3%,103%,114%,97.9%,–,107%,116%,91.7%,97.5%,92.3%
